Among the data in PubChem BioAssay (EPA / NIEHS) are outcome and AC50 values, retold here.

Molecules are shown by their SMILES. Activity calls are given as the source filed them. Rule for the calls: active = hit-call score of the fitted dose curve at least 0.9, where 1 is the maximum; inactive = score below 0.9.

Read-out in assay [1]: Tissue plasminogen activator (tPA), PLAT (gene 5327)
Description: BSK_BE3C_tPA: BioMAP Diversity Plus: BE3C Assay for Tissue plasminogen activator (tPA) Biomarker Activity (AID 2283041).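 For outcome: tPA level quantified by ELISA one day after compound addition.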 Conditions: primary human bronchial epithelial cells; actives raise or lower the signal. In short, it runs like this: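 Using human lung primary bronchial epithelial cells, tPA was measured by ELISA 24 h after dosing; data fitted relative to DMSO.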

Read-out in assay [2]: Interleukin-8 (IL8), CXCL8 (gene 3576)
Description: BSK_CASM3C_IL8: BioMAP Diversity Plus: CASM3C Assay for Interleukin-8 (IL8) Biomarker Activity (AID 2283042).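 Note: IL-8 protein level quantified by ELISA.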 Conditions: primary human coronary artery smooth muscle cells; actives raise or lower the signal.

Read-out in assay [3]: Human Leukocyte Antigen - DR isotype (HLADR), HLA-DRA (gene 3122)
Description: BSK_CASM3C_HLADR: BioMAP Diversity Plus: CASM3C Assay for Human Leukocyte Antigen - DR isotype (HLADR) Biomarker Activity (AID 2283043).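 Note: cell-surface HLA-DR protein level quantified by ELISA.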 Conditions: primary human coronary artery smooth muscle cells; actives raise or lower the signal.

Read-out in assay [4]: Macrophage colony-stimulating factor (MCSF), CSF1 (gene 1435)
Description: BSK_CASM3C_MCSF: BioMAP Diversity Plus: CASM3C Assay for Macrophage colony-stimulating factor (MCSF) Biomarker Activity (AID 2283044).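 Note: M-CSF protein amount quantified by ELISA after 24 h exposure.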 Conditions: primary human coronary artery smooth muscle cells; actives raise or lower the signal.

Read-out in assay [5]: Low-density lipoprotein receptor (LDLR), LDLR (gene 3949)
Description: BSK_CASM3C_LDLR: BioMAP Diversity Plus: CASM3C Assay for Low-density lipoprotein receptor (LDLR) Biomarker Activity (AID 2283045).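 Note: LDLR protein level on the cell surface quantified by ELISA.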 To be noted: primary human coronary artery smooth muscle cells; actives raise or lower the signal.

Read-out in assay [6]: Monocyte Chemoattractant Protein-1 (MCP1), CCL2 (gene 6347)
Description: BSK_CASM3C_MCP1: BioMAP Diversity Plus: CASM3C Assay for Monocyte Chemoattractant Protein-1 (MCP1) Biomarker Activity (AID 2283046).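 Note: MCP-1 level quantified by ELISA 24 h after dosing.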 To be noted: primary human coronary artery smooth muscle cells; actives raise or lower the signal.

Assay [7] can be described thus: BSK_CASM3C_Proliferation: Cell Proliferation Assessment in the BioMAP Diversity Plus: CASM3C Assay (AID 2283047).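 Note: sulforhodamine B total protein stain as relative cell number at 560 nm; sub-confluent cells exposed 48 h before staining; fitted both ways against DMSO so gain or loss of cell number.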 Conditions: primary human coronary artery smooth muscle cells.
Read-out in assay [8]: Monokine induced gamma interferon (MIG), CXCL9 (gene 4283)
Description: BSK_CASM3C_MIG: BioMAP Diversity Plus: CASM3C Assay for Monokine induced gamma interferon (MIG) Biomarker Activity (AID 2283048).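 Note: MIG protein level measured by ELISA.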 To be noted: primary human coronary artery smooth muscle cells; actives raise or lower the signal.

Read-out in assay [9]: serum amyloid A (SAA), SAA1 (gene 6288)
Description: BSK_CASM3C_SAA: BioMAP Diversity Plus: CASM3C Assay for serum amyloid A (SAA) Biomarker Activity (AID 2283049).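 Note: SAA protein level quantified by ELISA.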 Conditions: primary human coronary artery smooth muscle cells; actives raise or lower the signal.

The nature of assay [10]: BSK_CASM3C_SRB: Viability Assessment in the BioMAP Diversity Plus: CASM3C Assay (AID 2283050).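 Note: total protein by SRB staining as cytotoxicity measure in parallel cultures; cells exposed to compound for 24 h.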 To be noted: primary human coronary artery smooth muscle cells.
Read-out in assay [11]: Thrombomodulin, THBD (gene 7056)
Description: BSK_CASM3C_Thrombomodulin: BioMAP Diversity Plus: CASM3C Assay for Thrombomodulin Biomarker Activity (AID 2283051).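 Note: thrombomodulin protein level measured by ELISA 24 h after dosing.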 To be noted: primary human coronary artery smooth muscle cells; actives raise or lower the signal.

Read-out in assay [12]: Tissue Factor, F3 (gene 2152)
Description: BSK_CASM3C_TissueFactor: BioMAP Diversity Plus: CASM3C Assay for Tissue Factor Biomarker Activity (AID 2283052).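 Note: cell surface tissue factor protein level read by ELISA.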 Conditions: primary human coronary artery smooth muscle cells; actives raise or lower the signal.

Read-out in assay [13]: Interferon-gamma inducible Protein 10 (IP10), CXCL10 (gene 3627)
Description: BSK_hDFCGF_IP10: BioMAP Diversity Plus: hDFCGF Assay for Interferon-gamma inducible Protein 10 (IP10) Biomarker Activity (AID 2283053). Conditions: primary human foreskin fibroblasts; actives raise or lower the signal. Put shortly: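 Chemical-treated human skin fibroblasts (primary) were sampled at 24 h for IP-10 by ELISA. Both increases and decreases relative to DMSO were scored.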

Read-out in assay [14]: Urokinase-type plasminogen activator receptor (uPAR), PLAUR (gene 5329)
Description: BSK_CASM3C_uPAR: BioMAP Diversity Plus: CASM3C Assay for Urokinase-type plasminogen activator receptor (uPAR) Biomarker Activity (AID 2283054).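 Note: cell-surface uPAR protein level quantified by ELISA.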 To be noted: primary human coronary artery smooth muscle cells; actives raise or lower the signal.

Read-out in assay [15]: Vascular cell adhesion molecule 1 (VCAM1), VCAM1 (gene 7412)
Description: BSK_CASM3C_VCAM1: BioMAP Diversity Plus: CASM3C Assay for Vascular cell adhesion molecule 1 (VCAM1) Biomarker Activity (AID 2283055).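 Note: VCAM-1 protein level quantified by ELISA on the cells.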 Conditions: primary human coronary artery smooth muscle cells; actives raise or lower the signal.

Read-out in assay [16]: Collagen III, COL3A1 (gene 1281)
Description: BSK_hDFCGF_CollagenIII: BioMAP Diversity Plus: hDFCGF Assay for Collagen III Biomarker Activity (AID 2283056). Conditions: primary human foreskin fibroblasts; actives raise or lower the signal. Put shortly: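 Cells: human foreskin fibroblasts, primary. Dosing followed by 24 h incubation, then ELISA for collagen III. Both increases and decreases scored relative to DMSO.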

Read-out in assay [17]: Epidermal growth factor receptor (EGFR), EGFR (gene 1956)
Description: BSK_hDFCGF_EGFR: BioMAP Diversity Plus: hDFCGF Assay for Epidermal growth factor receptor (EGFR) Biomarker Activity (AID 2283057). To be noted: primary human foreskin fibroblasts; actives raise or lower the signal. In short, it runs like this: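 Cell-based multiplexed assay in primary human foreskin fibroblasts. EGFR is read by ELISA 24 h after treatment and compared with DMSO controls.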

Read-out in assay [18]: Interleukin-8 (IL8), CXCL8 (gene 3576)
Description: BSK_hDFCGF_IL8: BioMAP Diversity Plus: hDFCGF Assay for Interleukin-8 (IL8) Biomarker Activity (AID 2283058). Conditions: primary human foreskin fibroblasts; actives raise or lower the signal. In short, it runs like this: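 IL-8 levels from compound-treated primary human fibroblasts were read by ELISA at 24 h, with DMSO serving as baseline for bidirectional fitting.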

Assay [19] in a line: BSK_hDFCGF_Proliferation: Cell Proliferation Assessment in the BioMAP Diversity Plus: hDFCGF Assay (AID 2283059).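 Note: curves fitted for both rise and fall of signal versus DMSO baseline.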 To be noted: primary human foreskin fibroblasts. In short, it runs like this:
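Sub-confluent human foreskin fibroblast cultures receive test chemical […]. Relative cell number is quantified by sulforhodamine B staining (0.1%, after 10% TCA fixation) at 560 nm, with bidirectional fitting referenced to DMSO.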

Read-out in assay [20]: Macrophage colony-stimulating factor (MCSF), CSF1 (gene 1435)
Description: BSK_hDFCGF_MCSF: BioMAP Diversity Plus: hDFCGF Assay for Macrophage colony-stimulating factor (MCSF) Biomarker Activity (AID 2283060). Conditions: primary human foreskin fibroblasts; actives raise or lower the signal. In short, it runs like this:
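M-CSF levels, determined by ELISA, are taken at 24 h after dosing human skin fibroblasts. Responses in either direction are fitted with DMSO serving as the baseline.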

For `CCSC(=O)N(CC)C1CCCCC1`, the result in assay [1], in assay [2], in assay [3], in assay [4], in assay [5] and in [6] was inactive. Also, the outcome in assay [7], in assay [8], in assay [9], in [10], in assay [11] and in assay [12] was inactive. Further, the result in assay [13], in assay [14], in assay [15], in [16], in assay [17] and in [18] was inactive. Moreover, the outcome in assay [19] and in [20] was inactive.

With `COS(=O)(=O)OC`, the result in assay [1], in assay [2], in assay [3], in [4], in assay [5] and in assay [6] was inactive. The outcome in assay [7], in assay [8], in [9], in [10], in assay [11] and in assay [12] was inactive. The outcome in assay [13], in [14], in assay [15], in assay [16], in assay [17] and in assay [18] was inactive. The outcome in assay [19] and in assay [20] was inactive.

As to `C=CC(=O)NCNC(=O)C=C`, the result in assay [1], in assay [2], in assay [3], in [4], in assay [5] and in assay [6] was inactive. Moreover, the result in assay [7], in [8], in assay [9], in assay [10], in [11] and in assay [12] was inactive. The outcome in assay [13], in assay [14], in [15], in assay [16], in [17] and in assay [18] was inactive. Besides, the outcome in [19] and in [20] was inactive.

By AC50 is commonly meant the concentration giving half of the maximal activity seen. For the compound `Nc1ccc(-c2ccc(N)cc2)cc1`, the AC50 in [1] was 6.73 µM (active). Further, the outcome in assay [2], in assay [3], in assay [4], in assay [5], in assay [6] and in [7] was inactive. Also, the result in assay [8], in [9], in [10], in assay [11], in assay [12] and in assay [13] was inactive. Further, the result in assay [14], in assay [15], in [16], in assay [17], in [18] and in assay [19] was inactive. Moreover, the outcome in assay [20] was inactive.

On to `CCOCCOC(C)=O`, for which the result in assay [1], in assay [2], in assay [3], in assay [4], in assay [5] and in assay [6] was inactive. Besides, the outcome in assay [7], in assay [8], in [9], in [10], in assay [11] and in [12] was inactive. Moreover, the result in assay [13], in [14], in assay [15], in assay [16], in assay [17] and in assay [18] was inactive. The result in assay [19] and in assay [20] was inactive.

As to `N#Cc1ccc(N(CC(N)=O)CC(F)(F)F)cc1C(F)(F)F`, the result in [1], in assay [2], in assay [3], in [4], in assay [5] and in assay [7] was inactive. The result in assay [8], in assay [9], in assay [10], in [11], in assay [12] and in [13] was inactive. Besides, the outcome in assay [14], in assay [15], in assay [16], in [17], in assay [18] and in assay [19] was inactive. Moreover, the outcome in assay [20] was inactive. Also, the AC50 in [6] is 0.335 µM (active).
